From PubChem BioAssay (Tox21)
Values without a mark were called inactive. Results filed as inconclusive are left out. A call without a number means that no potency is given here. Activity calls are given as the source filed them. Unless noted, calls follow the shape of the dose curve; as a rule, active = well fitted curve in the direction sought with a large enough effect in the repeat runs; inconclusive = weak or mixed curves; inactive = no such curve, though single readings can be large; an effect the other way counts as inactive or inconclusive.

Key:
[1] = A CellTox Green Cytotoxicity Assay to monitor cytotoxicity in HepG2 cells - 8 hour (AID 1224890); also: nearly all actives have a fitted effect of over 45% in size
Procedure, shortened: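 Cytotoxicity was tracked as dead-cell DNA fluorescence in HepG2 cells treated with test compounds at 37 C; each time-point value comes from one kinetic series spanning 0, 8, 16, 24, 32 and 40 h.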

[2] = qHTS assay to identify small molecule antagonists of the estrogen receptor alpha (ER-alpha) signaling pathway using the BG1 cell line in the presence of 0.1 nM 17-beta-estradiol - cell viability counter screen (AID 1259241); also: nearly all actives have a fitted effect of over 40% in size
Procedure, shortened: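 The cell line endogenously expresses full-length ER-alpha and carries four EREs driving luciferase. Cells are cultured 5 days hormone-free, treated 22 hr with compounds and 0.1 nM estradiol, then viability is read by fluorescence.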

[3] = qHTS assay to identify small molecule antagonists of the androgen receptor (AR) signaling pathway using the MDA cell line in the presence of 0.5 nM R1881 - cell viability counter screen (AID 1259242); also: nearly all actives have a fitted effect of over 45% in size
Procedure, shortened: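 Cells seeded at 3,000/well and allowed 5 hr at 37C, 0% CO2 before compound transfer and R1881 (0.5 nM final) addition; 16 hr later, live-cell protease fluorescence indicated cytotoxicity.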

[4] = qHTS assay to identify small molecule HDAC inhibitors (AID 1259364);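 also: wild-type HCT-116 cells with endogenous class I/II HDAC activity; top concentration of the series differs between compounds; nearly all actives have a fitted effect of over 45% in size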
Procedure, shortened: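 HCT-116 wt cells, 1,500/well, overnight attach. Compounds (DMSO) 2 h, 37 °C. HDAC-Glo I/II, 30 min RT. Luminescence.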

[5] = qHTS assay to identify small molecule HDAC inhibitors - cell viability counter screen (AID 1259365); also: series mostly up to about 92 µM; nearly all actives have a fitted effect of over 50% in size
Procedure, shortened: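 Viability readout: CellTiter-Glo luminescence. Wild-type HCT-116 cells, 2hr compound treatment following overnight attachment at 37 C.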

[6] = qHTS assay to identify small molecule agonists of the sonic hedgehog signaling (Shh) pathway - cell viability counter screen (AID 1259366); also: nearly all actives have a fitted effect of over 50% in size
Procedure, shortened: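 Viability measured fluorometrically (CellTiter-Fluor, 1hr, 37C) in 3T3 Gli1-Luc reporter cells after 23hr compound exposure within a 24hr incubation at 37C/5% CO2.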

[7] = qHTS assay to identify small molecule antagonists of the sonic hedgehog signaling (Shh) pathway - cell viability counter screen (AID 1259367); also: nearly all actives have a fitted effect of over 55% in size
Procedure, shortened: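 Conditioned medium drove Shh signaling in 3T3 Gli1-Luc cells exposed to compounds at 37C and 5% CO2. Viability was determined from CellTiter-Fluor fluorescence, with reagent incubated 1 hr after 23 hr of treatment.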

[8] = qHTS assay to identify small molecule agonists of the sonic hedgehog signaling (Shh) pathway (AID 1259368; calls by dose curve;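 also: NIH/3T3-derived 3T3Gli1-Luc cells carrying a stable Gli1-driven firefly luciferase reporter; series mostly up to about 92 µM; nearly all actives have a fitted effect of over 15% in size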)
Procedure, shortened: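 Following a 24 hr incubation with DMSO-dissolved compounds at 37 C, 5% CO2, Gli1-Luc NIH/3T3-derived cells received luciferase reagent for 30 min at room temperature prior to luminescence measurement.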

[9] = qHTS assay to identify small molecule antagonists of the sonic hedgehog signaling (Shh) pathway (AID 1259369; calls by dose curve; also: nearly all actives have a fitted effect of over 45% in size; also: potency is read from the fitted curve at half-maximal effect)
Procedure, shortened: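 Read-out is luminescence from a firefly luciferase gene controlled by the Gli1 response element, in 3T3Gli1-Luc cells pre-incubated 4hr then exposed to compounds and conditioned medium for 24hr.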

[10] = target: Estrogen receptor beta (Homo sapiens) (UniProt Q92731); assay: qHTS assay to identify small molecule agonists of the estrogen receptor beta (ER-beta) signaling pathway (AID 1259377; active = well fitted activation curve with a large enough effect in the signal ratio in the repeat runs, not every such curve was filed as active; the % refers to the signal ratio)
Sequence of Estrogen receptor beta (Homo sapiens) (Q92731 whole entry, looked up): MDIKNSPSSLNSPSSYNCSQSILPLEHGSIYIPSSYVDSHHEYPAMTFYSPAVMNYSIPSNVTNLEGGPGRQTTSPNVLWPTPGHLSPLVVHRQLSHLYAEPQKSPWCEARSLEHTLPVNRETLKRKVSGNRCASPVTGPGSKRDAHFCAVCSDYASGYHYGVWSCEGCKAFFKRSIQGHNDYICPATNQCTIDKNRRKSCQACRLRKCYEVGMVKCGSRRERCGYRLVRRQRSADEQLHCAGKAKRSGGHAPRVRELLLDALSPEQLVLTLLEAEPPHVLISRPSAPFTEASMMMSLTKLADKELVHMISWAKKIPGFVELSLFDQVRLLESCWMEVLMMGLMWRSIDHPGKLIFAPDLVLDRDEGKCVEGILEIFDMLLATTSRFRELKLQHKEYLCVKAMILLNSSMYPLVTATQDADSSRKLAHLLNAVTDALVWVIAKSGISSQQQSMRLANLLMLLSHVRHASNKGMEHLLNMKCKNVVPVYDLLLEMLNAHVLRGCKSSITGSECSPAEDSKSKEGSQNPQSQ
Procedure, shortened: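 A UAS-controlled beta-lactamase reporter in ER-beta-UAS-bla HEK293T cells reports receptor activation. Compounds act for 16 hr at 37C in 2% charcoal-stripped serum, and a FRET substrate is read by fluorescence after 2 hours.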

[11] = target: Estrogen receptor beta (Homo sapiens) (UniProt Q92731); assay: qHTS assay to identify small molecule antagonists of the estrogen receptor beta (ER-beta) signaling pathway (AID 1259378; active = well fitted inhibition curve with a large enough effect in the signal ratio in the repeat runs, not every such curve was filed as active; the % refers to the signal ratio)
Procedure, shortened: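 ER-beta-UAS-bla HEK293T (GripTite) cells in 2% charcoal-stripped FBS medium were preincubated 6 hr at 37C, dosed with compound, then stimulated with 1 nM E2 (final) for 16 hr; beta-lactamase reporter read by B/G FRET fluorescence after 2 hr substrate loading.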

[12] = qHTS assay to identify small molecule agonists of the androgen receptor (AR) signaling pathway in the presence of an antagonist - cell viability counter screen (AID 1259379);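 also: MDA-kb2 human breast cancer cells carrying an MMTV luciferase reporter; series mostly up to about 92 µM; nearly all actives have a fitted effect of over 25% in size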
Procedure, shortened: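 Each compound was tested at 15 concentrations on MDA-kb2 cells in the presence of 3.0uM nilutamide. Viability was measured by CellTiter-Fluor fluorescence after a 16 hr incubation at 37C in a CO2-free atmosphere.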

[13] = qHTS assay to identify small molecule agonists of the estrogen receptor beta (ER-beta) signaling pathway - cell viability counter screen (AID 1259380); also: nearly all actives have a fitted effect of over 30% in size
Procedure, shortened: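 Compounds dissolved in DMSO were pin-transferred onto ER-beta-UAS-bla HEK293T cells that had settled 6 hr, and exposure ran 16 hr at 37C. Following the reporter read, CellTiter-Glo luminescence after 30 min at room temperature indicated cytotoxicity.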

[14] = qHTS assay to identify small molecule antagonists of the estrogen receptor beta (ER-beta) signaling pathway - cell viability counter screen (AID 1259382); also: series mostly up to about 92 µM; nearly all actives have a fitted effect of over 55% in size
Procedure, shortened: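 CellTiter-Glo ATP luminescence measured after the LiveBLAzer read in the same wells; ER-beta-UAS-bla HEK293T cells, 16 hr compound treatment with 1nM 17-beta-estradiol agonist at 37C, 5% CO2.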

[15] = qHTS assay to identify small molecule agonists or antagonists of the thyroid stimulating hormone receptor (TSHR) signaling pathway - wild type cell line counter screen (AID 1259384; calls by dose curve)
Procedure, shortened: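 Wild-type HEK293 cells were plated 18 h at 37 C/5% CO2, pin-dosed with compound plus Ro20-1724 medium, held 30 min at room temperature, then given cAMP-d2 and anti-cAMP-cryptate; fluorescence was read after 1 h. Fifteen concentrations, triplicate.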

[16] = target: Estrogen receptor (Homo sapiens) (UniProt P03372); assay: qHTS assay to identify small molecule antagonists of the estrogen receptor alpha (ER-alpha) signaling pathway using the BG1 cell line in the presence of 0.1 nM 17-beta-estradiol (AID 1259244); also: nearly all actives have a fitted effect of over 50% in size
Sequence of Estrogen receptor (Homo sapiens) (P03372 whole entry, looked up): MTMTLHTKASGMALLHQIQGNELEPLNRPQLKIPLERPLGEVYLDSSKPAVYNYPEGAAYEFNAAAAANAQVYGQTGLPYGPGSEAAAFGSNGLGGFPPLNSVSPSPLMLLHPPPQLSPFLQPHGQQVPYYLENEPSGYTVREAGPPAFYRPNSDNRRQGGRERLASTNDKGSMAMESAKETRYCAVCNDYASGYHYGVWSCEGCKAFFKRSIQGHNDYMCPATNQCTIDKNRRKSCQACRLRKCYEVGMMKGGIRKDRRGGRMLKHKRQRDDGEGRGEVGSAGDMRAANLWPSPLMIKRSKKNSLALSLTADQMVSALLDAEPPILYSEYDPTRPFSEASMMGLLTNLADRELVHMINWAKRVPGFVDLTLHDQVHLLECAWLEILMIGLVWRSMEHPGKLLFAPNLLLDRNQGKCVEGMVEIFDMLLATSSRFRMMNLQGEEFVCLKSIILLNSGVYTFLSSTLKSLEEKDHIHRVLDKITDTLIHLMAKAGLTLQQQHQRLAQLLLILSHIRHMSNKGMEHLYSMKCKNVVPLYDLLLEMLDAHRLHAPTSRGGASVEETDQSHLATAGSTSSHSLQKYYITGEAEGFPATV
Procedure, shortened: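 Luciferase signal from VM7Luc4E2 ERE-reporter cells, co-dosed with test compound and 0.1 nM final 17beta-estradiol for 22 h, read with ONE-Glo.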

[17] = target: Estrogen receptor (Homo sapiens) (UniProt P03372); assay: qHTS assay to identify small molecule agonists of the estrogen receptor alpha (ER-alpha) signaling pathway in the presence of an antagonist (AID 1259383; calls by dose curve; also: top concentration of the series differs between compounds; nearly all actives have a fitted effect of over 15% in size)
Procedure, shortened: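 Luminescent ERE-luciferase reporter, VM7Luc4E2 cells (endogenous ER-alpha); 10.0nM ICI-182,780 final; 15-point compound titration; 22hr at 37C; ONE-Glo, 30min RT.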

[18] = qHTS assay to identify small molecule phospholipidosis (PLD) inducers (AID 1259344; active = well fitted curve in the direction sought with a large enough effect; an effect the other way counts as inactive or inconclusive)
Procedure, shortened: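 After 4 h attachment on collagen I, HepG2 cells were dosed with compound alongside LipidTOX Red, kept 24 h at 37 C, fixed, and imaged for lamellar phospholipid pits.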

SMILES | Potency [1] | outcome [2] | outcome [3] | Potency [4] | outcome [5] | Potency [6] | outcome [7] | Potency [8] | Potency [9] | outcome [10] | Potency [11] | Potency [12] | Potency [13] | Potency [14] | outcome [15] | outcome [16] | Potency [17] | Potency [18]
CC1=CC(=O)CCC1 | inactive | inactive | inactive | inactive | inactive | inactive | inactive | inactive | inactive | inactive | inactive | inactive | inactive | inactive | inactive |  |  | 
C=C(C)C(=O)NCCCN(C)C | inactive | inactive | inactive | inactive | inactive | inactive | inactive | inactive | inactive | inactive | inactive | inactive | inactive | inactive |  |  |  | 
C=C(C)[C@H]1CC=C(C)CC1 | inactive | inactive | inactive | inactive | inactive |  |  | inactive |  |  |  | inactive | inactive | inactive |  | inactive | inactive | 
Nc1ccc2cc(S(=O)(=O)O)ccc2c1 | inactive | inactive | inactive | inactive |  | inactive | inactive | inactive |  |  |  | inactive | inactive | inactive | inactive | inactive | inactive | 
COc1cc(C)cc(O)c1 | inactive | inactive | inactive | inactive | inactive | inactive | inactive | inactive | inactive | inactive | inactive | inactive | inactive | inactive |  |  |  | 
CC(C)(C)CC(C)(C)N | inactive | inactive | inactive | inactive |  | inactive | inactive | inactive | inactive | inactive | inactive | inactive | inactive | inactive | inactive | inactive | inactive | 
C=CCSCC1Nc2cc(Cl)c(S(N)(=O)=O)cc2S(=O)(=O)N1 (configuration not stated) | inactive | inactive | inactive | inactive | inactive | inactive | inactive | inactive | inactive |  |  | inactive | inactive | inactive | inactive |  |  | inactive
CC(C)=CCC/C(C)=C/C(=O)O | inactive | inactive | inactive | inactive |  | inactive | inactive | inactive | inactive |  |  | inactive | inactive | inactive |  | inactive | inactive | 
CO | inactive | inactive | inactive | inactive |  | inactive | inactive | inactive | inactive |  |  | inactive | inactive | inactive | inactive |  |  | inactive
Cc1cc(C)c(NC(=O)CN(CC(=O)O)CC(=O)O)c(C)c1Br | inactive | inactive | inactive | inactive | inactive | inactive | inactive | inactive | inactive |  |  | inactive | inactive | inactive |  |  |  | inactive
CC(=O)CCc1ccc(O)cc1 | inactive | inactive | inactive | inactive |  | inactive | inactive | inactive | inactive |  | inactive | inactive | inactive | inactive | inactive | inactive | inactive | 
Cc1onc(-c2ccccc2)c1-c1ccc(S(N)(=O)=O)cc1 | inactive | inactive | inactive | inactive | inactive |  | inactive | inactive | 18.8 µM (active) | inactive |  | inactive | inactive | inactive | inactive |  |  | inactive
NC(=O)Nc1nc2ccccc2[nH]1 | inactive | inactive | inactive | inactive |  | inactive | inactive | inactive | inactive | inactive |  | inactive | inactive | inactive |  | inactive | inactive | 
CC(C)CCCC(C)CCCC(C)CCCCC(C)CCCC(C)CCCC(C)C (configuration not stated) | inactive | inactive | inactive | inactive | inactive | inactive | inactive | inactive |  |  |  | inactive | inactive | inactive | inactive |  |  | inactive
CO[Si](OC)(OC)OC | inactive | inactive | inactive | inactive | inactive | inactive | inactive | inactive | inactive | inactive | inactive | inactive | inactive | inactive | inactive |  |  | 
OC/C=C/c1ccccc1 | inactive | inactive | inactive | inactive |  | inactive | inactive | inactive | inactive |  |  | inactive | inactive | inactive |  |  |  | inactive
CSc1ccc(C=O)cc1 | inactive | inactive | inactive | inactive | inactive | inactive | inactive | inactive | inactive | inactive | inactive | inactive | inactive | inactive | inactive |  |  | 
NC(CS)C(=O)O (configuration not stated) | inactive | inactive | inactive | inactive |  | inactive | inactive | inactive |  |  |  | inactive | inactive | inactive | inactive |  |  | inactive
C[C@H]1O[C@@H](n2cc(F)c(=O)[nH]c2=O)[C@H](O)[C@@H]1O | inactive | inactive | inactive | inactive | inactive | inactive | inactive | inactive | inactive | inactive | inactive | inactive | inactive | inactive | inactive |  |  | inactive
